This note sets out measurements from PubChem BioAssay (NCI).

This is part of a sample that, as a whole, favours compounds with a hit. Of some 83,000 tested, about 20% had one in any assay.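 Plates (96-well) were seeded with cells, treated with compound at one concentration, and incubated for 48 hours before percent growth was determined.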 Values without a mark were called inactive. The source made the active and inactive calls. The calls were made as follows: active = growth percent below 10; inactive = the rest.

Common to all, as to test: NCI-60 one-dose screen, 48 h (100 = growth as untreated, 0 = no growth, -100 = all killed)
Test [1] has as its system SK-MEL-2 melanoma. The conditions noted are these: 10 µM unless noted.
Test [2] has as its system EKVX NSCLC. The conditions noted are these: 10 µM unless noted.
Test [3] concerns SN12C renal. The conditions noted are these: 10 µM unless noted.
The subject of test [4] is UO-31 renal. The conditions noted are these: 10 µM unless noted.
Test [5] deals with TK-10 renal. To be noted: 10 µM unless noted.
In test [6] the test system is ACHN renal. To be noted: 10 µM unless noted.
Test [7] concerns CAKI-1 renal. The conditions noted are these: 10 µM unless noted.
The subject of test [8] is A498 renal. The conditions noted are these: 10 µM unless noted.
The subject of test [9] is CCRF-CEM leukemia. To be noted: 10 µM unless noted.
Test [10] concerns MOLT-4 leukemia. The conditions noted are these: 10 µM unless noted.
In test [11] the test system is SR leukemia. To be noted: 10 µM unless noted.
The test system of test [12] is RPMI-8226 leukemia. The conditions noted are these: 10 µM unless noted.
Test [13] relates to OVCAR-8 ovarian. The conditions noted are these: 10 µM unless noted.
Test [14] has as its system OVCAR-5 ovarian. The conditions noted are these: 10 µM unless noted.
The test system of test [15] is OVCAR-4 ovarian. The conditions noted are these: 10 µM unless noted.
Test [16] has as its system SK-OV-3 ovarian. To be noted: 10 µM unless noted.
The subject of test [17] is IGROV1 ovarian. The conditions noted are these: 10 µM unless noted.
For test [18], the system named is OVCAR-3 ovarian. To be noted: 10 µM unless noted.
The test system of test [19] is HS 578T breast. The conditions noted are these: 10 µM.
Test [20] relates to NCI/ADR-RES ovarian. The conditions noted are these: 10 µM unless noted.

For `COc1cc(C2=NOC(c3cc(OC)c(OC)c(OC)c3)C2)ccc1OCCCCOc1cc2c(cc1OC)C(=O)N1CCC[C@H]1C=N2` (stereo not given in full), the growth in [1] is 1.46% (active); in test [2], -39.6% (active); in test [3] it was 6.18% (active); in [4] it was 7.06% (active); in test [5], -22.4% (active); in test [6] it was 5.06% (active). The growth in [7] is 5.08% (active); in test [8], -58.7% (active); in [9], -37.5% (active); in [10], 2.1% (active); in test [11], -24.8% (active); in test [12], -27.3% (active). In addition, the growth in test [13] is 6.96% (active); in [14] it was 9.04% (active); in [15], -35.6% (active); in [16], 10.4%; in test [17], -3.57% (active); in test [18], -34.1% (active). In addition, the growth in [19] is -10.4% (active); in test [20], 18.4%.

Consider `O=C(Nc1ccccc1Cl)Oc1ccc2ccccc2c1`, for which the growth in test [1] is 97.3%; in [2] it was 98.9%; in test [3], 99.3%; in [4], 68.7%; in test [5], 130%; in test [6], 98.3%. In addition, the growth is 97.8% in test [7]; 100% in test [8]; 114% in test [9]; 78.2% in test [10]; 71.1% in test [11]; 97.8% in test [12]. Moreover, the growth in [13] was 84.1%; in test [14], 89%; in test [15], 101%; in test [16] it was 93.5%; in test [17], 77.9%; in test [18] it was 96.6%. The values for the growth in test [19] and in test [20] were 115% and 101%, respectively.

On to `CN1CCN(Cc2ccc(NC(=O)c3cncc(C#Cc4ccc(N)nc4)c3)cc2C(F)(F)F)CC1`, for which the growth is -47.8% (active) in test [1]; 7.69% (active) in [2]; 4.16% (active) in test [3]; -1.73% (active) in [4]; 12.7% in [5]; -3.03% (active) in test [6]. Moreover, the growth in [7] was 8.16% (active); in test [8] it was -33.8% (active); in test [9], 13%; in [10] it was 5.85% (active); in test [11] it was 1.34% (active); in test [12] it was 1.97% (active). In addition, the growth is 20.1% in test [13]; 12.5% in test [14]; -8.78% (active) in test [15]; -11% (active) in [16]; -18.2% (active) in test [17]; 27.2% in test [18]. Besides, the growth in test [19] was -21.9% (active); in test [20] it was 25.6%.

Take `Cc1ccc(N=CNN=C(N)N)cc1`: the growth in [1] is 114%; in test [2] it was 117%; in test [3], 99.3%; in [4], 76.6%; in test [5], 118%; in [6], 102%. The growth is 97% in [7]; 99.2% in test [8]; 101% in [9]; 95.4% in test [10]; 76.9% in [11]; 99.4% in [12]. Further, the growth is 91% in test [13]; 99.5% in test [14]; 94.5% in test [15]; 104% in test [16]; 103% in test [17]; 112% in test [18]. Further, the figures for the growth in [19] and in test [20] were 140% and 108%, respectively.

Turning to `C#CC[C@@H]1C[C@]2(C)[C@H]3CC[C@@H]4[C@H]5C(C(=C)C)CC[C@]5(C(=O)NCCCCCCCCN)CC[C@@]4(C)[C@]3(C)CC[C@H]2C(C)(C)[C@H]1OC(C)=O` (stereo not given in full), the growth in [1] was 112%; in [2] it was 103%; in test [3] it was 96.3%; in test [4], 75.5%; in test [5] it was 96.5%; in test [6] it was 111%. Besides, the growth in test [7] was 69.9%; in test [8] it was 95.6%; in [9] it was -8.23% (active); in test [10] it was 5.47% (active); in test [11] it was -16% (active); in [12], 0.0796% (active). Also, the growth in test [13] was 91.3%; in test [14], 108%; in [15], 45.9%; in test [16], 124%; in [17], 85.7%; in test [18] it was 55.4%. Also, the results for the growth in test [19] and in test [20] were 109% and 93.8%, respectively.

`COc1cc2nccc(Oc3ccc(NC(=O)C4(C(=O)Nc5ccc(F)cc5)CC4)cc3)c2cc1Oc1ccc(N)cn1`: the growth in test [1] was 54.3%; in test [2], 15.9%; in test [3] it was 14.8%; in test [4], 19.8%; in test [5], 36.3%; in test [6], 18.6%. For the same molecule, the growth was 43.5% in test [7]; -20.9% (active) in test [8]; 61.2% in test [9]; 29.5% in test [10]; 11.9% in [11]; 48.5% in test [12]. The growth was 47.1% in [13]; 40% in test [14]; 29.9% in test [15]; 61.3% in test [16]; -24.1% (active) in [17]; 49.9% in [18]. For the same molecule, the results for the growth in [19] and in [20] were 7.33% (active) and 73.8%, respectively.

As for `COc1cc2nccc(Oc3ccc(NC(=O)C4(C(=O)Nc5ccc(F)cc5)CC4)cc3)c2cc1O`, the growth in [1] is 88.1%; in test [2] it was 71.1%; in test [3], 30.5%; in [4], 54.4%; in [5], 76.8%; in test [6], 67.8%. Further, the growth in test [7] is 78.1%; in test [8], 59.4%; in [9], 29%; in test [10] it was 44.9%; in [11], 41.3%; in test [12], 52.8%. In addition, the growth in [13] is 73.7%; in test [14], 80.8%; in [15], 37.1%; in test [16] it was 86.5%; in test [17], 52.1%; in test [18], 78.7%. Moreover, the growth in test [19] was 42.7%; in test [20] it was 71.7%.

Consider `CN1CCN(Cc2ccc(NC(=O)c3ccc(C#N)c(C#Cc4cnc(N)c5ncccc45)c3)cc2C(F)(F)F)CC1`, for which the growth in test [1] is 72.4%; in test [2], 96.6%; in test [3], 86.3%; in test [4], -81.8% (active); in test [5] it was 76.9%; in test [6] it was -56.4% (active). Besides, the growth in [7] is 94.1%; in test [8], 89.5%; in [9] it was 27%; in test [10], 59.6%; in test [11], 9.25% (active); in [12], 69.7%. Moreover, the growth in [13] was 12.6%; in [14] it was 18%; in test [15], 75.2%; in test [16], 97.6%; in test [17], 55.3%; in test [18] it was 102%. Moreover, the growth was 68.2% in [19] and 94% in test [20].
